VACV Venus inh – inhibitors of vaccinia virus (Venus reporter); Vaccinia virus Venus reporter expression, fluorescence; Potency, µM (series often up to 36.5 µM), for inactives: at the top dose activity change, negative = inhibition, actives largely listed as inhibitors; 330,000 compounds, 0.46% hits; AID 720580; calls by dose curve; tested in A549 cells; note: potency is the fitted concentration of half-maximal effect; % is set by controls: 0 for no effect and ±100 for the full control effect; nearly all actives have a fitted effect of over 30% in size
MARV entry inh – Marburg virus entry inhibition. Potency, µM (titrated, usually from 37.8 µM), for the others: at the highest dose activity change, negative = inhibition, usual class: inhibitors. 300,000 compounds, 1.8% hits. Marburg virus pseudotyped entry inhibition, cell reporter. AID 540276; calls by dose curve; tested in HEK293 cells; note: potency is the fitted concentration of half-maximal effect; % is set by controls: 0 for no effect and ±100 for the full control effect
Lassa entry inh – Lassa virus entry inhibition. Lassa virus pseudotype entry inhibition, cell reporter. Potency, µM (top dose mostly 37.9 µM), inactives show top-dose activity change, negative = inhibition, hits mostly inhibitors. 300,000 compounds, 1.2% hits. AID 540256; calls by dose curve; tested in HEK293 cells; note: potency is the fitted concentration of half-maximal effect; % is set by controls: 0 for no effect and ±100 for the full control effect; nearly all actives have a fitted effect of over 50% in size
HCV inh – blocks hepatitis C virus; 340,000 compounds, 3.4% hits; Potency, µM (highest dose often 41.8 µM), inactives show at the highest dose activity change, negative = inhibition, hits mostly inhibitors; Huh7.5.1 HCVcc-Cre infection, luciferase reporter, 44 h; note: potency is the fitted concentration of half-maximal effect; % is set by controls: 0 for no effect and ±100 for the full control effect
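Cells seeded at 1,000/well and cultured 4 h, then compounds added followed by HCVcc-Cre virus (~0.5 moi). After 44 h further culture, luciferase substrate was added, plates held 15 min at room temperature, and luminescence read for 15 sec.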
HCMV inh – inhibitors of human cytomegalovirus | AID 1259415 | 410,000 compounds, 4.5% hits | activity change, negative = inhibition, % at 57.5 µM | HFF cells, HCMV-luciferase reporter, 72 h; hits give low values; in the data active = activity change below about -60%; inconclusive = no clear call, values can overlap the other calls; inactive = above about -39%; note: % is set by controls: 0 for no effect and ±100 for the full control effect
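Steps: HFFs plated, 16 h 37C; compounds added; HCMV-luciferase added to MOI 1 PFU/cell; 72 h 37C; OneGlo reagent, 5 min room temperature; luminescence read, normalized to controls.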
Vaccinia mCherry – vaccinia inhibition (mCherry reporter) | Vaccinia virus mCherry reporter infection, fluorescence | Potency, µM (titrated, usually from 36.5 µM), for the others: at the highest dose activity change, negative = inhibition, most hits filed as inhibitors | 310,000 compounds, 0.63% hits | AID 720579; calls by dose curve; tested in A549 cells; note: potency is the fitted concentration of half-maximal effect; % is set by controls: 0 for no effect and ±100 for the full control effect; nearly all actives have a fitted effect of over 35% in size
HCV inh confirm – HCV inhibition, cherry-pick confirmation. AID 720575. 640 compounds, 78% hits. HCVcc-Cre infectious virus cell assay, luciferase, inhibition. shares compounds with HCV inh. Potency, µM (highest dose often 41.8 µM), for inactives: top-dose activity, negative = inhibition, actives largely listed as inhibitors; note: potency is the fitted concentration of half-maximal effect; nearly all actives have a fitted effect of over 80% in size
HCV host tox – counter-screen for HCV inhibitors: host cell cytotoxicity; 640 compounds, 22% hits; shares compounds with HCV inh; HCV host cell line cytotoxicity counterscreen; AID 720576; Potency, µM (series often up to 41.8 µM), for inactives: at the top dose activity change, negative = cytotoxicity, actives largely listed as inhibitors;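 note: potency is the fitted concentration of half-maximal effect; 44 h compound exposure; % is set by controls: 0 for no effect and ±100 for the full control effect; nearly all actives have a fitted effect of over 55% in size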
* = called active by the depositor; i = inactive; ? = inconclusive; nt = no result shown; [ ] = another dose, or the depositor's remark. Most compounds without a hit are left out; they make up all but 7.8% or so of the library. Unless noted, calls come from the whole dose curve; as a rule, active = well fitted curve in the direction sought with a large enough effect; inconclusive = small, poorly fitted or top-dose-only effect, or another doubt; inactive = no such curve, though single readings can be large; an effect the other way counts as inactive or inconclusive.

SMILES	VACV Venus inh	MARV entry inh	Lassa entry inh	HCV inh	HCMV inh	Vaccinia mCherry	HCV inh confirm	HCV host tox
COc1cc(CSc2nnnn2-c2ccc(C)cc2)cc(OC)c1OC	-30%	?	3.7µM*	?	-89*	-18%	1.8µM*	-94%
C=CCc1ccc(OCCOc2cccc3ccc(C)nc23)c(OC)c1	nt	?	-9%	8.9µM*	118	nt	13µM*	24%
COc1ccc(/C=C2\C(=O)c3ccccc3OC2c2ccccc2)cc1 (stereo not drawn)	nt	nt	nt	-28%	1	nt	nt	nt
CC(=O)OCCN(C)c1cc(SC(C)C)c2nonc2c1[N+](=O)[O-]	-7%	-2%	2%	15%	?	i	nt	nt
O=C(Nc1nc(-c2ccc(Cl)s2)cs1)c1ccncc1	-6%	?	-21%	?	-77*	-8%	6.3µM*	?
COc1ccc(OC)c(-c2cc(C(=O)NCc3ccco3)no2)c1	-27%	-3%	-8%	?	97	-25%	28µM*	-14%
Cc1cc(C)cc(NC(=O)C2CCCN(C(=O)c3cnn(-c4ccccc4)c3-n3cccc3)C2)c1 (stereo not drawn)	-18%	?	-24%[46.1 µM]	nt	-26	-28%	nt	nt
Cc1cccc(CN2CCN(CC(=O)NCCCN3CCN(c4ccc(F)cc4)CC3)C2=O)c1	nt	?	-12%	5.6µM*	?	nt	22µM*	?
COc1cc(NC(=O)c2ccccc2F)c(OC)cc1NC(=O)CN1CCOCC1	-12%	1%[46.1 µM]	-18%	?	6	-12%	?	11%
COc1cccc(/C=N/NC(=O)c2ccc3nc[nH]c3c2)c1O	-3%	nt	nt	12%	0	?	nt	nt
Cc1cc(Oc2ccc(N)cn2)ccc1Cl	-23%	8%	-4%	?	99	-9%	?	49%
CCCn1c(=NC(=O)c2ccco2)c(C(=O)OCC)cc2c(=O)n3ccccc3nc21	-9%	-14%	-11%	?	-27	-20%	?	21%
Cc1[nH]c2ccccc2c1C1(O)C(=O)N(Cc2ccccc2Cl)c2ccccc21 (stereo not drawn)	-12%	-2%[46.1 µM]	?	nt	?	-16%	nt	nt
CCNC(=S)/N=C(\N)Nc1nc(C)c2cc(C)ccc2n1	?	?	nt	3.2µM*	116	?	?	-29%
COc1ccc(-n2c(C(C)n3nc(C)c([N+](=O)[O-])c3C)n[nH]c2=S)cc1 (stereo not drawn)	nt	4%	3%	24%	-16	nt	nt	nt
COc1ccc(C(=O)Nc2nc(-c3cccs3)cs2)cc1	-28%	?	?	?	-22	-21%	22µM*	0.0025µM*
COC(=O)Cn1c(=O)c2cccn2c2ccc(F)cc21	-7%	-1%[46.1 µM]	6%[46.1 µM]	nt	-7	-11%	nt	nt
COc1ccc(N/N=C(/N=Nc2nc(C)cc(=O)[nH]2)c2ccccc2)cc1	-18%	4.5µM*	5µM*	4.5µM*	-89*	-10%[1.46 µM]	7.9µM*	11µM*
CN=c1sc2c(n1C)C(=O)c1ccccc1C2=O	4µM*	?	?	?	-31	2.8µM*	31µM*	28µM*
Cc1coc2cc3oc(=O)c(CC(=O)NCCc4ccccc4)c(C)c3cc12	-10%	1%[46.1 µM]	16%[46.1 µM]	nt	-5	-10%	nt	nt
COCCCn1c(SCc2ccccc2)nc2cc(OC)c(OC)cc2c1=N	nt	-1%	?	?	42	nt	14µM*	58%
CC(=O)Nc1ccc(S(=O)(=O)N2CCCCC2c2cccnc2)cc1 (stereo not drawn)	nt	8%	-2%	3%	-15	nt	nt	nt
CCOC(=O)C1=C(C)N=c2s/c(=C/c3ccco3)c(=O)n2C1c1cccc(OC)c1 (stereo not drawn)	6%	?	?	?	nt	nt	?	39%
CNC(=O)NC(=O)C(C)OC(=O)c1c2c(nc3ccccc13)/C(=C/c1cccs1)CC2 (stereo not drawn)	-9%	?	?	2.8µM*	-11	-3%	1.8µM*	18µM*
CCOc1cc(NC(=O)CCl)c(OCC)cc1NC(=O)CCl	1%	?	?	?	?	-12%	nt	nt
SMILES	VACV Venus inh	MARV entry inh	Lassa entry inh	HCV inh	HCMV inh	Vaccinia mCherry	HCV inh confirm	HCV host tox
CCN1CCN(S(=O)(=O)c2cc(OCC(=O)NC3CCCCC3)c(C)cc2Cl)CC1	nt	?	-26%	7.1µM*	-65*	nt	4µM*	7µM*
O=C(NCCc1nnc2n1CCN(Cc1c(F)cccc1F)CC2)c1ccc(F)cc1	-16%	nt	nt	nt	nt	-16%	nt	nt
CCOc1nc(NC(=O)NS(=O)(=O)Oc2cccc(F)c2)nc(-c2ccccc2)n1	4%	24%[46.1 µM]	13%[46.1 µM]	nt	49	-8%	nt	nt
O=C(Nc1cc(C(F)(F)F)ccc1N1CCCCC1)c1ccc(Br)o1	nt	-26%	-17%	5µM*	-12	nt	14µM*	8%
COc1ccccc1N1CCN(c2nc(-c3ccccc3)cc(C(F)(F)F)n2)CC1	nt	1%	7%	?	-21	nt	nt	nt
CCCC1OC2CC3C4CCC5=CC(=O)C=CC5(C)C4C(O)CC3(C)C2(C(=O)O)O1 (stereo not drawn)	nt	nt	nt	7%	32	nt	nt	nt
Cc1cccc(N2CCN(C(=O)c3cc4c(=O)n(C)c5ccccc5c4s3)CC2)c1C	-23%	-1%[46.1 µM]	30%[46.1 µM]	nt	18	?	nt	nt
Cn1c(SCc2ccc(F)cc2Cl)nc2ccccc2c1=O	-25%	?	?	?	?	-28%	6.3µM*	14µM*
COc1cc(OC)cc(-c2c(-c3cccs3)c3cc(-c4ccc5[nH]ccc5c4)ccc3n2C)c1	-13%	nt	nt	11µM*	-9	?	14µM*	7%
Cc1ccccc1C(=O)N1CCN(c2ccc(NC(=S)NC(=O)c3cccs3)cc2)CC1	nt	nt	nt	?	-13	nt	nt	nt
NS(=O)(=O)c1ccc(N=Nc2ccc(O)c3ncccc23)cc1	10µM*	nt	nt	3.5µM*	-97*	?	7.9µM*	8.9µM*
O=C(Nc1ncc(Cc2ccc(SC(F)F)cc2)s1)c1ccccc1	-30%	-4%	?	?	?	?	14µM*	28µM*
CCCN(CCC)[C@H]1CCc2ccc(O)cc2C1	nt	-15%	nt	nt	nt	nt	nt	nt
Cc1ccc(C(=O)Nc2ccccc2N2CCCCC2)cc1[N+](=O)[O-]	-7%	nt	nt	2.2µM*	-12	i	16µM*	28µM*
COc1cc(OC)c(NC(=O)Nc2ccc(OC)c(OC)c2)cc1Cl	-14%	?	25%	2.5µM*	-29	i	-21%	-25%
O=C(NCc1ccccc1Cl)c1ccccc1NC(=O)c1nsc2ccccc12	-7%[7.34 µM]	nt	1%[46.1 µM]	nt	-37	-12%[7.34 µM]	nt	nt
O=C1[C@@H]2CSC(c3ccc(Cl)cc3)N2C(=O)N1c1ccccc1 (stereo partly drawn)	-9%	0%[46.1 µM]	-2%[46.1 µM]	nt	-4	-7%	nt	nt
Cc1ccc(Cn2ncc3c(N4CCN(CCc5ccccc5)CC4)ncnc32)cc1	-15%	?	-20%	5µM*	-31	-25%	11µM*	25µM*
